Among the test systems are HCT-15 colon; HT29 colon; SNB-75 CNS; SNB-19 CNS; U251 CNS; PC-3 prostate; SK-MEL-5 melanoma; UACC-62 melanoma; LOX IMVI melanoma; SK-MEL-28 melanoma; SK-MEL-2 melanoma; EKVX NSCLC; SN12C renal; UO-31 renal; TK-10 renal; ACHN renal; CAKI-1 renal; CCRF-CEM leukemia; MOLT-4 leukemia.
What all share (assay): NCI-60 one-dose screen, 48 h (100 = growth as untreated, 0 = no growth, -100 = all killed)
Common to all, as to conditions: 10 µM unless noted

The structures appear in SMILES notation. About 83,000 compounds went through this panel and 20% of them were active in at least one assay; those are over-represented in the sample as a whole.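 96-well plates, one dose, 48 hours. Percent growth reported; active if below 10.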 A number with no mark means an inactive call. The source made the active and inactive calls.

This passage reports growth results from PubChem BioAssay (NCI).

Turning to `C/C(=N\NC(=O)CSc1nc2ccccc2c(=O)n1Cc1ccc(S(N)(=O)=O)cc1)c1ccc(F)cc1`, the growth with HCT-15 colon was 96.9%; in the test with HT29 colon it was 94.7%; with SNB-75 CNS, 98.5%; in the test with SNB-19 CNS, 102%; in the test on U251 CNS, 103%; in the test on PC-3 prostate it was 102%. The growth in the test on SK-MEL-5 melanoma is 105%; with UACC-62 melanoma it was 102%; in the test with LOX IMVI melanoma it was 97.6%; in the test on SK-MEL-28 melanoma, 117%; in the test on SK-MEL-2 melanoma it was 111%; in the test on EKVX NSCLC it was 90.9%. For the same compound, the growth in the test with SN12C renal is 101%; in the test with UO-31 renal it was 84.5%; in the test with TK-10 renal it was 102%; with ACHN renal, 105%; in the test on CAKI-1 renal, 95%; with CCRF-CEM leukemia, 106%. For the same compound, the growth with MOLT-4 leukemia was 107%.

As for `COC(=O)/C=C1\S/C(=N\NC(=O)c2cc3ccc2/C=C\c2ccc(cc2)/C=C\3)N(c2ccccc2)C1=O`, the growth in the test on HCT-15 colon was 0.337% (active); in the test with HT29 colon it was -13.1% (active); in the test with SNB-75 CNS, 45.7%; in the test on SNB-19 CNS, 39.9%; with U251 CNS, 15.8%; with PC-3 prostate, -35.9% (active). The growth was 69.3% in the test with SK-MEL-5 melanoma; 25.2% in the test with UACC-62 melanoma; -27.8% (active) with LOX IMVI melanoma; 82.5% in the test on SK-MEL-28 melanoma; 87% in the test with SK-MEL-2 melanoma; 59% with EKVX NSCLC. The growth in the test on SN12C renal was 22.5%; in the test with UO-31 renal it was 58.5%; in the test with TK-10 renal it was 15.2%; in the test with ACHN renal, 49.3%; with CAKI-1 renal, 69.3%; in the test with CCRF-CEM leukemia, 13%. Further, the growth in the test with MOLT-4 leukemia was 3.03% (active).

`O=C(c1nnc(Nc2ccccc2Br)o1)c1c[nH]c2ccccc12`: the growth with HCT-15 colon was 80.1%; in the test on HT29 colon, 100%; in the test on SNB-75 CNS, 89.2%; in the test on SNB-19 CNS, 96.8%; in the test with U251 CNS, 96.9%; with PC-3 prostate, 87.6%. The growth was 89.5% with SK-MEL-5 melanoma; 83% with UACC-62 melanoma; 96% in the test on LOX IMVI melanoma; 104% in the test with SK-MEL-28 melanoma; 110% with SK-MEL-2 melanoma; 104% in the test on EKVX NSCLC. In addition, the growth was 93.4% in the test on SN12C renal; 87% in the test with UO-31 renal; 112% in the test with TK-10 renal; 90.8% with ACHN renal; 87.4% in the test on CAKI-1 renal; 97.5% in the test with CCRF-CEM leukemia. For the same compound, the growth in the test with MOLT-4 leukemia was 106%.

Take `C=C1C(=O)O[C@H]2[C@H]1CC/C(CNC(=O)/C=C/c1cccc(OC)c1)=C\CC[C@@]1(C)O[C@@H]21`: the growth in the test on HCT-15 colon was -44.7% (active); in the test on HT29 colon, -36.7% (active); in the test on SNB-75 CNS, 90.1%; in the test with SNB-19 CNS it was 55.5%; in the test on U251 CNS it was 47.3%; with PC-3 prostate, 36%. Further, the growth with SK-MEL-5 melanoma was 67.8%; in the test with UACC-62 melanoma it was -26.6% (active); in the test with LOX IMVI melanoma it was 0.442% (active); in the test with SK-MEL-28 melanoma it was -48.7% (active); in the test on SK-MEL-2 melanoma, 55.6%; in the test with EKVX NSCLC, -20.2% (active). Moreover, the growth in the test on SN12C renal is 6.02% (active); in the test on UO-31 renal, -94.6% (active); with TK-10 renal, -37.7% (active); with ACHN renal, -79.7% (active); with CAKI-1 renal, -71.9% (active); in the test on CCRF-CEM leukemia, 1.02% (active). Moreover, the growth in the test with MOLT-4 leukemia was -3.23% (active).

As for `O=C1c2ccc3c4c(ccc(c24)C(=O)N1CCCNCc1ccccc1)C(=O)N(CCCNCc1ccccc1)C3=O`, the growth in the test with HCT-15 colon is -57.7% (active); in the test on HT29 colon it was -63.5% (active); with SNB-75 CNS, -97.2% (active); with SNB-19 CNS, -75.5% (active); in the test with U251 CNS, -87.7% (active); in the test with PC-3 prostate it was -65.4% (active). Further, the growth with SK-MEL-5 melanoma is -99.2% (active); with UACC-62 melanoma, -71.1% (active); in the test on LOX IMVI melanoma, -75.6% (active); with SK-MEL-28 melanoma, -95.9% (active); in the test on SK-MEL-2 melanoma, -82.9% (active); with EKVX NSCLC it was -39.2% (active). Also, the growth in the test with SN12C renal was -88% (active); in the test with UO-31 renal, -48.6% (active); in the test with TK-10 renal it was -84.2% (active); in the test on ACHN renal it was -53.5% (active); with CAKI-1 renal, -19.6% (active); in the test on CCRF-CEM leukemia, -30.5% (active). Moreover, the growth in the test on MOLT-4 leukemia was -32.3% (active).

On to `CC(=O)Nc1ccc(-c2ccc3c(c2)NC(=O)/C3=C\c2ccc[nH]2)cc1`, for which the growth in the test on HCT-15 colon is 92.6%; with HT29 colon, 90.6%; in the test with SNB-75 CNS, 111%; in the test on SNB-19 CNS it was 104%; in the test on U251 CNS, 86.6%; in the test with PC-3 prostate, 97.8%. The growth in the test with SK-MEL-5 melanoma is 100%; with UACC-62 melanoma, 105%; in the test with LOX IMVI melanoma, 84.2%; with SK-MEL-28 melanoma it was 116%; in the test with SK-MEL-2 melanoma it was 96%; with EKVX NSCLC it was 49.5%. The growth in the test with SN12C renal was 94.6%; in the test on UO-31 renal it was 38.8%; with TK-10 renal it was 70.2%; in the test with ACHN renal, 69.5%; in the test with CAKI-1 renal, 78.1%; with CCRF-CEM leukemia it was 94.8%. Also, in the test on MOLT-4 leukemia, the growth is 87.3%.

For `O=S(=O)(NCCNc1nccc(-c2c(-c3cccc(O)c3)nc3occn23)n1)c1ccc(C(F)(F)F)cc1`, the growth in the test with HCT-15 colon was 108%; in the test on HT29 colon it was 72.9%; in the test with SNB-75 CNS it was 92.5%; in the test with SNB-19 CNS it was 115%; in the test on U251 CNS it was 104%; with PC-3 prostate, 99.7%. The growth in the test on SK-MEL-5 melanoma is 55.7%; in the test on UACC-62 melanoma, 26.7%; in the test with LOX IMVI melanoma it was 75.1%; with SK-MEL-28 melanoma, 58.3%; with SK-MEL-2 melanoma it was 93.7%; in the test with EKVX NSCLC, 105%. Moreover, the growth in the test with SN12C renal is 102%; with UO-31 renal, 93.9%; in the test on TK-10 renal, 137%; in the test on ACHN renal, 84.4%; in the test with CAKI-1 renal, 69.6%; with CCRF-CEM leukemia, 106%. The growth in the test with MOLT-4 leukemia is 111%.

As to `CC(Sc1nc2ccccc2c(=O)n1CCc1ccc(S(N)(=O)=O)cc1)C(=O)Nc1ccc(Cl)cc1` (configuration not stated), the growth was 67.9% in the test on HCT-15 colon; 89.5% in the test with HT29 colon; 83.3% with SNB-75 CNS; 90.1% in the test with SNB-19 CNS; 84.1% in the test on U251 CNS; 81.7% in the test on PC-3 prostate. The growth in the test with SK-MEL-5 melanoma is 79.4%; with UACC-62 melanoma, 73.6%; in the test on LOX IMVI melanoma it was 88.3%; in the test with SK-MEL-28 melanoma it was 105%; with SK-MEL-2 melanoma, 80.9%; in the test with EKVX NSCLC it was 70.3%. The growth is 86.2% in the test with SN12C renal; 53.8% in the test on UO-31 renal; 80.1% in the test on TK-10 renal; 86.3% in the test on ACHN renal; 75.6% with CAKI-1 renal; 63.7% with CCRF-CEM leukemia. Besides, the growth in the test on MOLT-4 leukemia was 68.3%.
